PubChem BioAssay (Tox21)
Several values for one entry are separate records, joined by “and”; a condition that tells them apart may be missing. Equal entries are not always repeated. A number with no mark means an inactive call. Records with an inconclusive call do not appear. Entries that show only a call come without a potency. Activity calls are given as the source filed them. Unless noted, the call rests on the fitted dose curve; in most records, active means well fitted curve in the direction sought with a large enough effect in the repeat runs; inconclusive means weak or mixed curves; inactive means no such curve, though single readings can be large; an effect the other way counts as inactive or inconclusive.

Columns and labels:
[1] = qHTS assay to identify small molecule agonists of H2AX (AID 1224845; active means well fitted activation curve with a large enough effect in the signal ratio in the repeat runs, not every such curve was filed as active; the % refers to the signal ratio)
Method in brief: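 Wild-type CHO-K1 cells, plated overnight, exposed 3hr at 37C to 15 concentrations (0.76% DMSO final). Lysed, then HTRF anti-pH2AX (S139) cryptate and anti-H2AX-d2 antibodies, 24 hr room temperature; 665/620 nm emission read.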

[2] = qHTS assay to identify small molecule agonists of the estrogen related receptor (ERR) signaling pathway from Tox21 library (AID 1224849; calls by dose curve; further: nearly all actives have a fitted effect of over 15% in size); settings: ERR reporter cell line, ONE-Glo luciferase, 18 h; at 92.4 µM (top of the series) unless noted
Method in brief: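 Tox21 compounds tested for ERR agonism in an NTP reporter cell line: 18 h treatment at 37 C, then ONE-Glo luminescence.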

[3] = qHTS RealTime-Glo MT Cell Viability Assay in HEK293 cells - 32 hour (AID 1224868); further: nearly all actives have a fitted effect of over 50% in size; further: potency means the concentration at half of the fitted maximal effect
Method in brief: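 Tox21 10K qHTS, HEK293, 600 cells/well, RealTime-Glo reagent co-dispensed with cells; 5 h preincubation, compound by pintool, 37 C, luminescence at 0–40 h.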

[4] = A CellTox Green Cytotoxicity Assay to monitor cytotoxicity in HEK293 cells - 0 hour (AID 1224869); further: nearly all actives have a fitted effect of over 50% in size
Method in brief: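 Tox21 screen in HEK293: membrane-impermeant cyanine dye fluoresces on binding dead-cell DNA; compound pinned 5 h post-seeding, plates held at 37 C, signal read repeatedly through 40 h.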

[5] = qHTS assay to identify small molecule antagonists of the estrogen related receptor (ERR) signaling pathway from Tox21 library (AID 1224848); further: nearly all actives have a fitted effect of over 50% in size; further: potency means the concentration at half of the fitted maximal effect
Method in brief: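 Quantitative high-throughput format: ERR reporter cells (2,000/well) pre-incubated 6 h, treated 18 h at 37 C with compounds in DMSO alongside positive and negative controls, then read by ONE-Glo luminescence.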

[6] = qHTS assay to identify small molecule agonists of the hypoxia (HIF-1) signaling pathway (AID 1224846; active means well fitted activation curve with a large enough effect in the signal ratio in the repeat runs, not every such curve was filed as active; the % refers to the signal ratio)
Method in brief: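 Reporter induction in HRE-bla ME-180 cells is taken as agonism: cells sit 5 hrs after plating, receive compounds or DMSO only, incubate 17 hrs at 37C under 5% CO2, and are loaded with CCF4-AM for beta-lactamase FRET measurement.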

[7] = qHTS assay to identify small molecule agonists of H2AX - cell viability counter screen (AID 1224847; calls by dose curve; further: nearly all actives have a fitted effect of over 30% in size; further: potency means the concentration at half of the fitted maximal effect)
Method in brief: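 CHO-K1 wt, 1000 cells/well, o/n 37C; cpds 15 conc, 3 h 37C, 0.76% DMSO; CellTiter-Glo, 30 min RT, luminescence.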

[8] = qHTS RealTime-Glo MT Cell Viability Assay in HepG2 cells - 24 hour (AID 1224867); further: nearly all actives have a fitted effect of over 50% in size; further: potency means the concentration at half of the fitted maximal effect
Method in brief: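 Cells + NanoLuc/prosubstrate dispensed (600 cells/well) → 5 h at 37 C/5% CO2 → compounds in DMSO transferred → 40 h incubation at 37 C, luminescence read at 0, 8, 16, 24, 32, 40 h.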

[9] = qHTS RealTime-Glo MT Cell Viability Assay in HepG2 cells - 40 hour (AID 1224870); further: nearly all actives have a fitted effect of over 50% in size; further: potency means the concentration at half of the fitted maximal effect
Method in brief: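 HepG2 cells (600/well) mixed with RealTime-Glo MT reagent, settled 5 h at 37 C/5% CO2 before compound addition. Nonlytic NanoLuc luminescence from viable-cell prosubstrate reduction read repeatedly during 40 h treatment at 37 C.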

SMILES	Potency [1]	activity change, positive = activation [2]	Potency [3]	Potency [4]	Potency [5]	outcome [6]	Potency [7]	Potency [8]	Potency [9]
CS/C(C)=N/OC(=O)N(C)SN(C)C(=O)O/N=C(\C)SC	inactive	-68.2%	49 µM (active)	inactive					
O=[N+]([O-])C(Br)(CO)CO	inactive			inactive	inactive				
NS(=O)(=O)C(F)(F)C(F)(F)C(F)(F)C(F)(F)C(F)(F)C(F)(F)C(F)(F)C(F)(F)F	inactive	-39.9%	inactive	inactive	inactive	inactive	inactive	inactive	inactive
Cc1ccc(-c2c(Cl)nc(C#N)n2S(=O)(=O)N(C)C)cc1	inactive			inactive		inactive	inactive	inactive	inactive
Clc1ccc(C(OCCN2CCCCC2)c2ccccc2)cc1 (stereo not given)	inactive	-17.2% [at 42.5 µM]		inactive			inactive		inactive
II	inactive		inactive	inactive			80 µM (active)	15.5 µM (active)	5.49 µM (active)
CCOC(=O)C(Cl)C(C)=O (stereo not given)	inactive		inactive	inactive			inactive	inactive	inactive
CCCCCCCCOC(=O)c1ccc(C(=O)OCCCCCCCC)c(C(=O)OCCCCCCCC)c1	inactive		inactive	inactive			inactive	inactive	
C=CC[C@]1(O)CC[C@H]2[C@@H]3CCC4=CC(=O)CCC4=C3C=C[C@@]21C		-61.2% [at 42.5 µM]	16.9 µM (active)	inactive			39.1 µM (active)		
[CH3][Sn]([CH3])([Cl])[Cl]	inactive	-70.4% and -43.3%		inactive	69.7 µM (active) and 61.1 µM (active)			inactive	inactive
CCCCC(O)(Cn1cncn1)c1ccc(Cl)cc1Cl (stereo not given)	inactive	-59.1%	38.9 µM (active)	inactive	38.5 µM (active)	inactive	113 µM (active)		
Cl/C=C\C[N+]12CN3CN(CN(C3)C1)C2	inactive	-0.401%		inactive	inactive	inactive	inactive	inactive	inactive
O=NN1CCNCC1	inactive		inactive	inactive		inactive	inactive		inactive
O=C1c2ccccc2C(=O)C1C(=O)C(c1ccccc1)c1ccccc1		-7.49% [at 42.5 µM]	inactive	inactive			inactive		inactive
O=C=Nc1ccc(Cl)cc1	inactive		inactive	inactive			inactive	inactive	inactive
COC1=CC(=O)O[C@@H](CCc2ccccc2)C1	inactive	-29.7%	inactive	inactive		inactive	inactive	inactive	inactive
O=[N+]([O-])c1cc(C(F)(F)F)cc([N+](=O)[O-])c1Cl	inactive	-42.9%		inactive	61.4 µM (active)	inactive	inactive	inactive	inactive
COC(N)=O	inactive		inactive	inactive			inactive	inactive	inactive
CCCC(=O)Cl	inactive		inactive	inactive			inactive	inactive	inactive
CN1C(=O)C(O)N=C(c2ccccc2)c2cc(Cl)ccc21 (stereo not given)	inactive	-0.379%		inactive	inactive		inactive	inactive	inactive
C=CC(=O)OCC(C)O (stereo not given)	inactive			inactive	inactive		inactive	inactive	inactive
Cc1c(F)c(F)c(COC(=O)C2C(/C=C(\Cl)C(F)(F)F)C2(C)C)c(F)c1F (stereo not given)	inactive		inactive	inactive		inactive			inactive
O=C(O)C(F)(F)C(F)(F)C(F)(F)C(F)(F)C(F)(F)C(F)(F)C(F)(F)C(F)(F)C(F)(F)C(F)(F)F	inactive	8.05%	inactive	inactive	inactive	inactive	inactive	inactive	
